13 molecules from PubChem BioAssay (NCATS) can be followed below.

Test [1] in a line: Quantitative High-Throughput drug screen in 47 multiple myeloma cell lines against the NCATS MIPE library collection: H1112_PLB cell viability assay (AID 1918967; further: nearly all actives have a fitted effect of over 30% in size). Summed up:
(§1)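 Myeloma cell lines, 500 cells per well, exposed to MIPE 4.0 library compounds for 48 h at 37C, 5% CO2. Viability from ATP by CellTiter-Glo luminescence; normalised to DMSO (100%) and media-only (0%) wells.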

Test [2] is described as follows: Quantitative High-Throughput drug screen in 47 multiple myeloma cell lines against the NCATS MIPE library collection: Karpas25_ECACC cell viability assay (AID 1918968; further: nearly all actives have a fitted effect of over 35% in size). The essentials:
as §1

Test [3] is described as follows: Quantitative High-Throughput drug screen in 47 multiple myeloma cell lines against the NCATS MIPE library collection: KMS27_JCRB cell viability assay (AID 1918970). Further: nearly all actives have a fitted effect of over 30% in size. The essentials: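 Luminescent ATP read-out (CellTiter-Glo, 5 min at room temperature) after 48 h compound exposure of 500 KMS27_JCRB cells per well; DMSO wells define full viability and media-only wells zero.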

The nature of test [4]: Quantitative High-Throughput drug screen in 47 multiple myeloma cell lines against the NCATS MIPE library collection: KMS12BM_JCRB cell viability assay (AID 1918971). Further: nearly all actives have a fitted effect of over 35% in size. Summed up:
(§2)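 Relative luminescence from CellTiter-Glo served as the viability signal, referenced to DMSO-treated (100%) and cell-free medium (0%) controls. Treatment lasted 48 hours at 37C with 500 cells per well.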

Test [5] in a line: Quantitative High-Throughput drug screen in 47 multiple myeloma cell lines against the NCATS MIPE library collection: KMS12PE_JCRB cell viability assay (AID 1918972). Further: nearly all actives have a fitted effect of over 30% in size. Summed up: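 We plated 500 myeloma cells per well, pinned in MIPE 4.0 compounds, and incubated for 48 hours at 37C. ATP was then quantified with CellTiter-Glo, with DMSO and media-only wells defining 100% and 0%.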

The nature of test [6]: Quantitative High-Throughput drug screen in 47 multiple myeloma cell lines against the NCATS MIPE library collection: KMS20_JCRB cell viability assay (AID 1918973). Further: nearly all actives have a fitted effect of over 45% in size. Summed up: as §1
Test [7] can be described thus: Quantitative High-Throughput drug screen in 47 multiple myeloma cell lines against the NCATS MIPE library collection: KMS26_JCRB cell viability assay (AID 1918975). Further: nearly all actives have a fitted effect of over 45% in size. Summed up:
as §2

Test [8] can be described thus: Quantitative High-Throughput drug screen in 47 multiple myeloma cell lines against the NCATS MIPE library collection: NCIH929_DSMZ cell viability assay (AID 1918978). Further: nearly all actives have a fitted effect of over 35% in size. The essentials:
(§3)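 Plated at 500 cells per well, myeloma lines received MIPE 4.0 compounds by pin tool. Following 48 h culture at 37 °C, CellTiter-Glo luminescence gave viability relative to DMSO and media-only controls.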

A short description of test [9]: Quantitative High-Throughput drug screen in 47 multiple myeloma cell lines against the NCATS MIPE library collection: OCIMY1_PLB cell viability assay (AID 1918979). Further: nearly all actives have a fitted effect of over 35% in size. The essentials: as §3
Test [10] is described as follows: Quantitative High-Throughput drug screen in 47 multiple myeloma cell lines against the NCATS MIPE library collection: MM1R_ATCC cell viability assay (AID 1918981). Further: nearly all actives have a fitted effect of over 35% in size. The essentials:
as §3

Test [11] can be described thus: Quantitative High-Throughput drug screen in 47 multiple myeloma cell lines against the NCATS MIPE library collection: LP1_DSMZ cell viability assay (AID 1918982). Further: nearly all actives have a fitted effect of over 35% in size. Summed up: as §3
Test [12] can be described thus: Quantitative High-Throughput drug screen in 47 multiple myeloma cell lines against the NCATS MIPE library collection: KMS28PE_JCRB cell viability assay (AID 1918983). Further: nearly all actives have a fitted effect of over 35% in size. The essentials: as §3
A short description of test [13]: Quantitative High-Throughput drug screen in 47 multiple myeloma cell lines against the NCATS MIPE library collection: L363_DSMZ cell viability assay (AID 1918984). Further: nearly all actives have a fitted effect of over 40% in size. The essentials: as §3
Test [14] is described as follows: Quantitative High-Throughput drug screen in 47 multiple myeloma cell lines against the NCATS MIPE library collection: MMM1_PLB cell viability assay (AID 1918976). Further: nearly all actives have a fitted effect of over 35% in size. Summed up: as §3
Test [15] is described as follows: Quantitative High-Throughput drug screen in 47 multiple myeloma cell lines against the NCATS MIPE library collection: MM1S_ATCC cell viability assay (AID 1918980). Further: nearly all actives have a fitted effect of over 45% in size. Summed up: as §3
Test [16] is described as follows: Quantitative High-Throughput drug screen in 47 multiple myeloma cell lines against the NCATS MIPE library collection: KMS34_JCRB cell viability assay (AID 1918985). Further: nearly all actives have a fitted effect of over 40% in size. The essentials: as §3
Test [17] is described as follows: Quantitative High-Throughput drug screen in 47 multiple myeloma cell lines against the NCATS MIPE library collection: OCIMY7_PLB cell viability assay (AID 1918987). Further: nearly all actives have a fitted effect of over 65% in size. Summed up: as §3
Test [18] in a line: Quantitative High-Throughput drug screen in 47 multiple myeloma cell lines against the NCATS MIPE library collection: OCIMY5_PLB cell viability assay (AID 1918988). Further: nearly all actives have a fitted effect of over 65% in size. Summed up:
as §3

Test [19] in a line: Quantitative High-Throughput drug screen in 47 multiple myeloma cell lines against the NCATS MIPE library collection: KMS21BM_JCRB cell viability assay (AID 1918974). To be noted: ATP luminescence, 48 h; viability: at 45.8 µM (top of the series). The essentials: as §1
The nature of test [20]: Quantitative High-Throughput drug screen in 47 multiple myeloma cell lines against the NCATS MIPE library collection: MOLP8_DSMZ cell viability assay (AID 1918977). Further: nearly all actives have a fitted effect of over 45% in size. The essentials: as §3

Inconclusive results are not listed. The source made the active and inactive calls. The call rests on the fitted dose curve; in most records, active means well fitted curve in the direction sought with a large enough effect; inconclusive means small, poorly fitted or top-dose-only effect, or another doubt; inactive means no such curve, though single readings can be large; an effect the other way counts as inactive or inconclusive.
Potency means the concentration at half of the fitted maximal effect.

Consider `NNC(=O)c1ccncc1`, for which the Potency result in test [1], in test [2], in test [3], in [4], in [5] and in test [6] was “inactive” in each case. Moreover, the Potency entry in test [7], in [8], in test [9], in test [10], in test [11] and in [12] was “inactive” throughout. The Potency result in [13] is “inactive”.
As to `COc1cc(NCc2ccc3nc(N)nc(N)c3c2C)cc(OC)c1OC`, the Potency is 2.64 µM (active) in test [1]; 4.18 µM (active) in [2]; 0.59 µM (active) in [3]; 13.2 µM (active) in test [4]; 0.935 µM (active) in [5]; 7.43 µM (active) in test [6]. Further, the Potency is 5.9 µM (active) in [7]; 8.33 µM (active) in [14]; 3.72 µM (active) in test [8]; 13.2 µM (active) in test [9]; 8.33 µM (active) in test [15]; 7.43 µM (active) in [10]. The Potency in test [11] was 1.48 µM (active); in test [12], 14.8 µM (active); in [13] it was 0.935 µM (active); in [16] it was 3.72 µM (active); in test [17], 1.48 µM (active); in test [18], 6.62 µM (active).
Turning to `CCc1cc(C(N)=S)ccn1`, the Potency entry in [1], in test [2], in [3], in [4], in [5] and in test [9] was “inactive” in each case. The Potency entry in test [11], in [13] and in test [16] was “inactive” each time.
Take `C1CCC(C(CC2CCCCN2)C2CCCCC2)CC1` (configuration not stated): the Potency in [1] is 23.5 µM (active); in test [2], 8.33 µM (active); in [3] it was 10.5 µM (active); in test [4], 9.35 µM (active); in test [5] it was 8.33 µM (active); in [6] it was 6.62 µM (active). Besides, the Potency was 11.8 µM (active) in test [19]; 16.6 µM (active) in test [7]; 8.33 µM (active) in test [14]; 16.6 µM (active) in [20]; 20.9 µM (active) in test [8]; 29.6 µM (active) in [9]. Besides, the Potency was 6.62 µM (active) in test [15]; 9.35 µM (active) in test [10]; 14.8 µM (active) in test [11]; 18.7 µM (active) in test [12]; 8.33 µM (active) in test [13]; 14.8 µM (active) in test [17]. In test [18], the Potency is 9.35 µM (active).
For `CC(C)(C)C(=O)OCOP(=O)(COCCn1cnc2c(N)ncnc21)OCOC(=O)C(C)(C)C`, the Potency in [1] is 3.72 µM (active); in test [2], 1.66 µM (active); in test [3], 0.469 µM (active); in [4], 0.935 µM (active); in test [6] it was 2.64 µM (active); in test [7] it was 6.62 µM (active). In addition, the Potency in test [14] is 18.7 µM (active); in test [8], 0.209 µM (active); in [9], 11.8 µM (active); in [15] it was 2.09 µM (active); in test [10], 0.332 µM (active); in test [11], 16.6 µM (active). Moreover, the Potency was 4.69 µM (active) in [13] and 1.87 µM (active) in test [18].
For `CCCCOc1ccc(CC(=O)NO)cc1`, the Potency in test [1] was 8.33 µM (active); in test [2], 6.62 µM (active); in test [3] it was 33.2 µM (active); in test [4] it was 20.9 µM (active); in test [5], 23.5 µM (active); in test [6] it was 16.6 µM (active). Moreover, the Potency in [19] was 14.8 µM (active); in test [7], 10.5 µM (active); in test [14] it was 13.2 µM (active); in [15] it was 2.64 µM (active); in test [10], 8.33 µM (active); in test [12] it was 20.9 µM (active). The results for the Potency in [13], in test [17] and in test [18] were 18.7 µM (active), 16.6 µM (active) and 9.35 µM (active), respectively.
Consider `COc1ccc(C(=O)CC(=O)c2ccc(C(C)(C)C)cc2)cc1`, for which the Potency in test [1] is 7.43 µM (active); in test [2], 2.35 µM (active); in test [3], 3.32 µM (active); in test [4] it was 2.35 µM (active); in test [5] it was 5.26 µM (active); in test [6] it was 2.96 µM (active). In addition, the Potency in test [7] is 7.43 µM (active); in test [14], 4.69 µM (active); in test [8], 1.32 µM (active); in test [15], 1.05 µM (active); in test [10], 2.35 µM (active); in test [12] it was 8.33 µM (active). The values for the Potency in [13], in test [17] and in test [18] were 6.62 µM (active), 3.72 µM (active) and 2.64 µM (active), respectively. In addition, in test [9], the Potency result is “inactive”.
As to `CCN[C@H]1C[C@H](C)S(=O)(=O)c2sc(S(N)(=O)=O)cc21`, the Potency result in test [1], in test [2], in test [3], in test [4], in test [5] and in test [6] was “inactive” in each case. In addition, the Potency result in test [7], in test [8], in test [9], in [10], in [11] and in test [12] was “inactive” each time. Besides, the Potency entry in test [13], in [16] and in [18] was “inactive” throughout.
For `O=C(N[C@H](CO)[C@H](O)c1ccc([N+](=O)[O-])cc1)C(Cl)Cl`, the Potency result in test [1], in test [2], in [3], in test [4], in [5] and in test [7] was “inactive” throughout. Besides, the Potency entry in [20], in [8], in test [9], in test [15], in test [10] and in test [11] was “inactive” each time. The Potency entry in test [12] and in [16] was “inactive” each time.
`CCOC(=O)[C@H](CCc1ccccc1)N[C@H]1CCc2ccccc2N(CC(=O)O)C1=O`: the Potency in test [1] was 23.5 µM (active); in [2], 20.9 µM (active); in test [3] it was 9.35 µM (active); in test [4], 29.6 µM (active); in test [5], 8.33 µM (active); in test [6], 5.9 µM (active). The Potency in test [19] was 9.35 µM (active); in [14], 18.7 µM (active); in [8], 26.4 µM (active); in [9], 23.5 µM (active); in [15], 8.33 µM (active); in test [10] it was 20.9 µM (active). The Potency was 20.9 µM (active) in test [11], 7.43 µM (active) in test [13] and 23.5 µM (active) in [18].
As for `CC1(C)[C@H](C(=O)O)N2C(=O)C[C@H]2S1(=O)=O`, the Potency entry in test [1], in test [2], in [4], in test [5], in test [7] and in test [8] was “inactive” throughout. Besides, the Potency entry in test [10] and in test [13] was “inactive” each time. For the same molecule, the Potency in test [15] was 26.4 µM (active); in [11], 0.0012 µM (active).
Take `CN(C)c1ccc(C(=C2C=CC(=[N+](C)C)C=C2)c2ccc(N(C)C)cc2)cc1`: the Potency in test [1] is 0.0372 µM (active); in test [2], 0.0118 µM (active); in test [4], 0.0662 µM (active); in test [5], 0.0093 µM (active); in [7], 0.166 µM (active); in test [14] it was 0.132 µM (active). Moreover, the Potency in [8] was 0.0264 µM (active); in test [9], 2.09 µM (active); in test [15], 0.105 µM (active); in [10] it was 0.132 µM (active); in [11], 0.418 µM (active); in test [12] it was 0.105 µM (active). Further, the Potency in [16] is 0.105 µM (active); in test [17], 0.0187 µM (active); in test [18], 0.0743 µM (active).
With `COc1c(N2CCNC(C)C2)c(F)cc2c(=O)c(C(=O)O)cn(C3CC3)c12` (configuration not stated), the Potency result in test [1], in [2], in test [3], in [5], in test [9] and in test [15] was “inactive” throughout. The Potency entry in [11], in test [12] and in [18] was “inactive” each time.
